Measured values as given in PubChem BioAssay (NCATS).
Results filed as inconclusive are left out. Entries that show only a call come without a potency. Active and inactive are the calls of the source. The call rests on the fitted dose curve; in most records, active means well fitted inhibition curve with a large enough effect; inconclusive means small, poorly fitted or top-dose-only effect, or effect the other way; inactive means flat fitted curve, though single readings scatter.

Each molecule was assayed against ATP-dependent 6-phosphofructokinase (Trypanosoma brucei brucei) (UniProt O15648) (assay: qHTS Assay to Find Inhibitors of T. brucei phosphofructokinase: hit validation (AID 492961;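 further: luminescence reports ADP formed as PFK phosphorylates fructose-6-phosphate with ATP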)). Conditions: T. brucei PFK, ADP-Glo luminescence; series mostly up to 51.4 µM.
ATP-dependent 6-phosphofructokinase (Trypanosoma brucei brucei), sequence (O15648 whole entry, looked up): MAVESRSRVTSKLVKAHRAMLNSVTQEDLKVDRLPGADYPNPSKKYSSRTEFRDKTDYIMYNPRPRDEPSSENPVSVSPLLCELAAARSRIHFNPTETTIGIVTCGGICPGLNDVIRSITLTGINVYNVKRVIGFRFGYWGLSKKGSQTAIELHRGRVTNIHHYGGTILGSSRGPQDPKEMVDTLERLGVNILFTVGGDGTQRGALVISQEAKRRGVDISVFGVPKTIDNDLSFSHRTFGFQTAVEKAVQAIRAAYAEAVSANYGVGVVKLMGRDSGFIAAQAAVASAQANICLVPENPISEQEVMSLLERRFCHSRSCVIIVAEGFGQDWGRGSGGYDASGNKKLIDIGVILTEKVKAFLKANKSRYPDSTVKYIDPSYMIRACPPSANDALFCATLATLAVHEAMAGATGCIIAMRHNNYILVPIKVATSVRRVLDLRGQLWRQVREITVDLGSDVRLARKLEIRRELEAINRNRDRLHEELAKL
Outline: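 ADP-Glo luminescence read-out of ADP formed by 1.25 nM PFK from 0.1 mM ATP and 0.5 mM F6P (TEA pH 8.0, 45 min, RT). Compounds titrated; activity normalized to no-enzyme and full-enzyme controls.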
In the case of `S=C=Nc1ccc(N=C=S)cc1`, the Potency is reported as “inactive”.
In the case of `CC(C)c1nc(N(C)S(C)(=O)=O)nc(-c2ccc(F)cc2)c1/C=C/C(O)CC(O)CC(=O)O` (configuration not stated), the Potency is reported as “inactive”.
For `COc1ccc2c(=O)c(C)c(-c3ccccc3)oc2c1CN(C)C`, the Potency was “inactive”.
For `CNC(=O)OCc1cccc(COC(=O)NC)n1`, the Potency was “inactive”.
With `C=CCN1CCCC1CNC(=O)c1cc(S(N)(=O)=O)cc(OC)c1OC` (configuration not stated) the Potency was “inactive”.
For `CCCCCCCCCCCCCCCCCCCCCC(=O)Nc1ccn([C@@H]2O[C@H](CO)[C@@H](O)[C@@H]2O)c(=O)n1`, the Potency was “inactive”.
`CCOc1cc(-c2nccc3cc(OC)c(OC)cc23)cc(OCC)c1OCC` was tested, and the Potency was “inactive”.
`CCCCC(CC)COS(=O)(=O)O` (configuration not stated) was tested, and the Potency was “inactive”.
With `CC[C@H]1OC(=O)[C@H](C)[C@@H](O[C@H]2C[C@@](C)(OC)[C@@H](O)[C@H](C)O2)C(C)[C@@H](O[C@@H]2O[C@H](C)C[C@H](N(C)C)[C@@H]2O)[C@](C)(OC)C[C@@H](C)C(=O)[C@H](C)[C@@H](O)[C@]1(C)O` (some centres not stated) the Potency was “inactive”.
For `[O]=[Bi][O][Bi]=[O]`, the Potency was “inactive”.
`CC(=O)c1ccc2c(c1)N(CCCN1CCN(CCO)CC1)c1ccccc1S2` was tested, and the Potency was “inactive”.
With `CC(C)(C)c1ccc2c(S(=O)(=O)O)c(C(C)(C)C)ccc2c1` the Potency was “inactive”.
In the case of `CO[C@H]1C[C@@H]2CC[C@@H](C)[C@@](O)(O2)C(=O)C(=O)N2CCCC[C@H]2C(=O)O[C@H]([C@H](C)C[C@@H]2CC[C@@H](OC(=O)C(C)(CO)CO)[C@H](OC)C2)CC(=O)[C@H](C)/C=C(\C)[C@@H](O)[C@@H](OC)C(=O)[C@H](C)C[C@H](C)/C=C/C=C/C=C/1C`, the Potency is reported as “inactive”.
`COC(=O)c1ccccc1O` was tested, and the Potency was “inactive”.
In the case of `CC(C)(CO)[C@@H](O)C(=O)NCCC(=O)NCCSSCCNC(=O)CCNC(=O)[C@H](O)C(C)(C)CO`, the Potency is reported as “inactive”.
`CC1C(=O)CC2C3(C)CCC2(C(C)C(=O)O)C(=O)C13` (configuration not stated) was tested, and the Potency was “inactive”.
`CCCCCCCCCCCCCCCCCC[N+](C)(C)CCC[Si](OC)(OC)OC` was tested, and the Potency was “inactive”.
